This is a sample that favours compounds with a hit; in the whole collection about 1.1% have one here.
COUP-TFII inh – inhibitors of human COUP-TFII (NR2F2); P24468; HEK293T NGFI-A luciferase reporter, luminescence; inhibition, % at 8.6 µM; actives 0.7% (n = 370,000);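 active = inhibition above a per-plate cutoff, mean inhibition of test wells between control levels plus 3 SD, cut at about 38% in these data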;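 also: cells cotransfected with COUP-TFII expression vector driving the NGFI-A reporter; 0% = median of COUP-TF2 test wells and 100% = reporter-only cells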
NCOA2 inhibitor – human SRC2 (NCOA2) inhibition | AID 651957 | actives 0.17% (n = 370,000) | inhibition, % at 9 µM | HEK293 GAL4-SRC2 luciferase reporter, luminescence | Q15596;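 active = inhibition above the mean inhibition of all tested compounds plus 3 SD, set per campaign, cut at about 52% in these data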;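 also: 0% = DMSO treated cells and 100% = cells given Gossypol at 36 µM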
GalR3 antagonist – antagonists of human GalR3. inhibition, % at 3 µM. actives 0.44% (n = 360,000). HEK293 GalR3-CNG cAMP membrane potential fluorescence; galR3 body fused to GalR1 C-terminus. AID 651719. O60755;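 active = inhibition above the screen-wide average plus 3 SD, cut at about 13% in these data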;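 also: forskolin and galanin both at EC90 stimulate the cells; cAMP rise reported by CNG channel membrane potential dye signal; 0% = forskolin plus galanin with DMSO and 100% = forskolin alone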
NCOA3 inh – inhibits human SRC3 coactivator; Q9Y6Q9; HEK293 GAL4-SRC3 luciferase reporter, luminescence; inhibition, % at 3.6 µM; actives 0.17% (n = 360,000); AID 588352;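 active = inhibition above a per-campaign cutoff, the mean of all compounds plus 3 SD, cut at about 60% in these data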;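 also: 0% = DMSO-treated cells and 100% = gossypol-treated cells at 36 µM; higher means less SRC3-driven luciferase light from the GAL4 reporter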
SRC1 inh – inhibitors of human steroid receptor coactivator 1 (SRC1) | Q15788 | HEK293 GAL4-SRC1 luciferase reporter, luminescence | inhibition, % at 3.6 µM | actives 0.12% (n = 360,000);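 active = inhibition above the campaign mean plus 3 SD, with each screening campaign given its own cutoff, cut at about 60% in these data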;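 also: 0% = DMSO treated cells and 100% = gossypol at 36 µM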
NR5A2 inv ag – inverse agonists of human LRH-1 (NR5A2) | HEK293T StAR-luciferase reporter, LRH-1 transfected, 24 h | inhibition, % at 3.6 µM | actives 0.13% (n = 360,000) | AID 602396;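 active = inhibition above the mean inhibition of all tested compounds plus 3 SD, cut at about 73% in these data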;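 also: 0% = DMSO wells and 100% = reporter-only cells lacking LRH-1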
Target sequence (O00482 whole entry, looked up): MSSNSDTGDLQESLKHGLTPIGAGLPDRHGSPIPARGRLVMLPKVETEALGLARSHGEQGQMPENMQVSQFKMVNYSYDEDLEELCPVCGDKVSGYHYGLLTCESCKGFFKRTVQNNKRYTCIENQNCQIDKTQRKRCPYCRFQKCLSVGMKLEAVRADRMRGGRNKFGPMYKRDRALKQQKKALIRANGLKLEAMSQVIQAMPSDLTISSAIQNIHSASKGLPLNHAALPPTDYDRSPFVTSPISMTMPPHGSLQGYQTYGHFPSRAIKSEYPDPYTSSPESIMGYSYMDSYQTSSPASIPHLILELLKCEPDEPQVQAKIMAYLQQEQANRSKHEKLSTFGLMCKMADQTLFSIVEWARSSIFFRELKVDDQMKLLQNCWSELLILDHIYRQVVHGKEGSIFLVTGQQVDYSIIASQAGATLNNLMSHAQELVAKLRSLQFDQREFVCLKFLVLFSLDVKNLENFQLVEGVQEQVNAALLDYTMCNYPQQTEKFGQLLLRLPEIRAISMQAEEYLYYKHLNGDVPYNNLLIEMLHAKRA
VP16 Luc counter – VP16 inhibition counter-screen for COUP-TFII | shares compounds with COUP-TFII inh | HEK293 Gal4-VP16 luciferase reporter, luminescence | inhibition, % at 8.5 µM | actives 25% (n = 2,500) | AID 687007; in the data active = inhibition above about 13%
COUP-TFII conf – COUP-TFII (NR2F2) inhibition, confirmation assay; shares compounds with COUP-TFII inh; actives 45% (n = 2,500); inhibition, % at 8.5 µM; HEK293 NGFI-A luciferase reporter, luminescence;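 active = mean inhibition over three repeats above a set limit taken from the earlier primary screen, cut at about 38% in these data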;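 also: 100% = cells given the luciferase reporter alone without the COUP-TF2 vector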
The depositor's hits bear a star; . = not tested or not shown; ! = not confirmed by another sample.

SMILES	COUP-TFII inh	NCOA2 inhibitor	GalR3 antagonist	NCOA3 inh	SRC1 inh	NR5A2 inv ag	VP16 Luc counter	COUP-TFII conf
CN(Cc1cccc(Cl)c1Cl)C(=O)c1cccc(S(=O)(=O)N2CCN(Cc3ccccc3)CC2)c1	42*	11	0	1	-3	31	-3	26
Cc1nn(-c2ccccc2)c(N2CCCC2)c1/C=N/NC(=O)c1ccccc1O	1	-5	-4	0	-3	-58	.	.
COc1ccc(C(=O)NCCN(C)C)c2nc3ccccc3cc12	-84	-321	-4	-69	58	60	.	.
O=C(NCCc1ccccc1)C1CCCN(S(=O)(=O)c2cccs2)C1 (stereo not drawn)	19	15	-5	-6	-16	-17	.	.
O=C(c1cc(=O)[nH]c2ccccc12)N1CCN(S(=O)(=O)c2ccc3ccccc3c2)CC1	10	8	-6	5	-6	5	.	.
O=[N+]([O-])c1ccc(CN2CCN(c3ccc([N+](=O)[O-])cc3)CC2)cc1	40*	13	-13	11	5	21	4	20
C=CCN=C1NN=C(c2cc(C)n(CCOC)c2C)CS1	86*	70*	-2	28	13	-7	75*	96*
CCOC(=O)c1c(NC(=O)C2CC2)sc(C)c1CC	16	-19	-11	9	12	8	.	.
NC(=O)c1cc([N+](=O)[O-])ccc1NCc1ccc(N)cc1	52*	73*	0	45	41	-1	64*	50*
Cc1nn(C)c(C)c1/C=N/NC(=O)C(C)(C)Oc1ccc(Cl)cc1	.	.	.	18	12	4	.	.
NC(=O)N/N=C\c1cc(Br)ccc1O	-26	-4	-2	-1	-7	18	.	.
O=C1CNC(c2ccccc2)C(c2ccccc2)N1 (stereo not drawn)	-4	-7	-6	-15	-14	-2	.	.
CC(C)Sc1nnc(Nc2ccccc2)s1	-44	-67	-3	-75	-111	-137	.	.
C/C(=N\NC(N)=S)C1C2C3CC4C5CC(C42)C1C53 (stereo not drawn)	57*	31	-8	39	21	29	11	43*
Cn1nnnc1SCc1nc2scc(-c3ccccc3)c2c(=O)[nH]1	-11	6	-1	-6	4	-10	.	.
O=C(NC1CCCC1)c1ccc(CS(=O)(=O)c2ccc(Cl)cc2)o1	15	-6	-5	9	6	4	.	.
Cc1ccccc1C(=O)N1CCN(c2ccc(NC(=S)NC(=O)c3ccco3)cc2)CC1	46*	23	-3	24	-8	23	-8	18
Cc1nc2ccccc2c2oc(C(=O)N3CCN(C4CCCCC4)CC3)cc12	42*	-1	0	2	-7	-41	-7	11
NC(Cc1ccc(Cl)cc1)c1csc(NC(=O)NCCc2ccccc2)n1 (stereo not drawn)	-9	3	-8	-13	15	-14	.	.
COc1ccc(C(=O)NC(C(=O)N2CCN(C/C=C/c3ccccc3)CC2)C(C)C)cc1 (stereo not drawn)	-1	5	-8	9	5	16	.	.
O=C(NC1CCCCN(Cc2ccc(Cl)cc2)C1=O)c1cccc(C(F)(F)F)c1 (stereo not drawn)	7	19	.	.	.	.	.	.
COc1ccc(-c2cnc3c(NC(C)=O)cc(-c4cccc(NS(C)(=O)=O)c4)cn23)cc1OC	99*	-3	7	1	-13	18	-1	-8
CN(Cc1ccc(F)cc1)C(=O)c1cccc(S(=O)(=O)NCc2ccccc2)c1	11	-18	-3	-10	3	5	.	.
CCOC(=O)C1CCN(C(=O)CCS(=O)(=O)c2ccc3c(c2)n(C)c(=O)c(=O)n3C)CC1	-10	33	1	1	-13	-23	.	.
Cc1nnc2ccc(-c3cccc(NC(=O)c4ccc(Cl)nc4)c3)nn12	-30	-16	6	4	8	-15	.	.
SMILES	COUP-TFII inh	NCOA2 inhibitor	GalR3 antagonist	NCOA3 inh	SRC1 inh	NR5A2 inv ag	VP16 Luc counter	COUP-TFII conf
CC1CNCCN1S(=O)(=O)c1cccc2cnccc12 (stereo not drawn)	41*!	31	-4	17	4	-1	3	11
O=C1c2cc(F)ccc2OC2(CCNCC2)C12CC(c1ccccc1)=NO2 (stereo not drawn)	0	-2	-8	-9	2	-6	.	.
COCCNC(=O)c1cccc(C)c1[N+](=O)[O-]	7	-8	-4	11	5	11	.	.
CCN(CC)C(=O)Cn1cc(S(=O)(=O)CC(=O)Nc2ccccc2F)c2ccccc21	4	0	0	3	6	11	.	.
O=C(c1ccccc1)c1ccc(Cn2cc(CCCO)nn2)cc1	37*	2	-8	3	6	20	6	13
CCOc1ccc(C2C(C#N)=C(N)N(c3sc4c(c3C#N)CCCC4)C3=C2C(=O)CCC3)cc1 (stereo not drawn)	1	-10	-4	-2	1	-30	.	.
CC1(C)CC(=O)C=C(c2ccc(-c3cnc4ccccc4c3)cc2)C1=O	42*	16	-5	-23	-26	7	-62	78*
Cc1cc(C2=NNC(=NC3CC3)SC2)c(C)n1-c1ccccc1	52*	80*	-5	86*	84*	77*	71*	106*
CCN(C(=O)CC(C)C)c1nnc(Cn2nnc3ccccc32)s1	29	-19	-5	0	-4	0	.	.
O=S1(=O)CC(N2CCN(Cc3ccccc3F)CC2)CN1Cc1cn(Cc2ccc(C(F)(F)F)cc2)nn1 (stereo not drawn)	60*	16	-7	.	.	16	-6	14
CC(=O)Oc1ccc(C2C3=C(CC(C)(C)CC3=O)Nc3cc4c(cc32)OCCO4)cc1 (stereo not drawn)	2	-7	-3	16	-19	17	.	.
CC1OC(CC(=O)O)CC2=C1C(=O)c1c(O)cccc1C2=O (stereo not drawn)	105*	96*	6	93*	70*	97*	98*	110*
COc1ccc(-c2c(C)cc3oc(=O)cc(-c4ccccc4)c3c2C)cc1	12	0	-6	-11	-4	44	.	.
O=S(=O)(c1ccc(-c2csc(Nc3ccc(F)cc3)n2)cc1)N1CCCC1	46*	24	1	-3	11	48	-11	24
COc1cc(C(=O)N2CCN(c3ncnc4sc(C)c(C)c34)CC2)cc(OC)c1OC	48*	-5	-1	9	13	34	8	48*
COc1ccccc1CNc1nc(NCC2CC2)nc2ccsc12	47*	16	-6	4	-3	2	-8	13
